# From PubChem BioAssay (NCATS)
# Values joined by “and” are separate entries in the source; they are usually repeats but may differ in a detail not shown here. Equal entries are not always repeated. Results filed as inconclusive are left out. Where a call stands in place of a potency, no number is given. Active and inactive are the calls of the source. Calls follow the shape of the full dose curve.
# Test: Cytotoxicity counterscreen for inhibitors of SARS-CoV-2 cell entry (AID 1645845); also: nearly all actives have a fitted effect of over 50% in size
# Details: cell viability (SARS-CoV-2 entry assay cells); series mostly up to 57.1 µM
# Method in brief: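 Expi293F/hACE2 cells seeded overnight; cpd pin-transferred in DMSO, 1 h preincubation, + media, 48 h 37 C 5% CO2; ATPLite 1step luminescence; normalized to cells and no cells.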
row,Compound,Potency
1,Cc1ccc(C(=O)c2ccc(CC(=O)O)n2C)cc1,inactive
2,O=C(O)CCCCCCCC(=O)O,inactive
3,COc1ccc(C(=O)NCc2ccc(OCCN(C)C)cc2)cc1OC,inactive
4,O=C(c1ccccc1)C(O)c1ccccc1 (stereo not drawn),inactive
5,CCN(CC)CCNC(=O)c1cc(S(C)(=O)=O)ccc1OC,inactive
6,CC(CCc1ccc(O)cc1)NCCc1ccc(O)c(O)c1 (stereo not drawn),inactive
7,CN(C)CCN(Cc1ccsc1)c1ccccn1,inactive
8,CCn1cc(C(=O)O)c(=O)c2cnc(N3CCNCC3)nc21,inactive
9,O=C(O)CCCC[C@@H]1SC[C@@H]2NC(=O)N[C@@H]21,inactive
10,NC(=O)NC(=O)Cc1ccccc1,inactive
11,CN/C(=C\[N+](=O)[O-])NCCSCc1csc(CN(C)C)n1,inactive
12,CCN1CCCC1CNC(=O)c1cc(S(=O)(=O)CC)c(N)cc1OC (stereo not drawn),inactive
13,CCc1oc2ccccc2c1C(=O)c1cc(I)c(O)c(I)c1,inactive
14,CCCC(=O)O[C@]1(C(=O)CO)CC[C@H]2[C@@H]3CCC4=CC(=O)CC[C@]4(C)[C@H]3[C@@H](O)C[C@@]21C,inactive
15,CO/N=C(\C(=O)N[C@@H]1C(=O)N2C(C(=O)O)=C(C[N+]3(C)CCCC3)CS[C@H]12)c1csc(N)n1,inactive
16,CCCOC(=O)c1ccccc1,inactive
17,CCOC(=O)c1ccc(O)cc1,inactive
18,CC1COc2c(N3CCN(C)CC3)c(F)cc3c(=O)c(C(=O)O)cn1c23 (stereo not drawn),inactive
19,CNC[C@H](O)[C@@H](O)[C@H](O)[C@H](O)CO,inactive
20,CCN(Cc1ccncc1)C(=O)C(CO)c1ccccc1 (stereo not drawn),inactive

# Test: Primary qHTS to identify inhibitors of SARS-CoV-2 cell entry (AID 1645846); also: nearly all actives have a fitted effect of over 45% in size
# Details: SARS-CoV-2 pseudovirus cell entry assay, luminescence; activity change, negative = inhibition: at 57.1 µM (top of the series) unless noted; series mostly up to 57.1 µM
# Method in brief: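 HEK293 cells stably expressing human ACE2, pre-treated 1 h with compound, then infected with MLV particles pseudotyped with Wuhan-Hu-1 spike (C-terminal 19-aa truncation). Luciferase luminescence after 48 h at 37 °C, normalised to spike PP and bald PP.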
Compound,"activity change, negative = inhibition",Potency
CCCN1CCCC[C@H]1C(=O)Nc1c(C)cccc1C,-27.2%,
O=C(O)CCCCC1CCSS1 (stereo not drawn),,inactive
C/C(=C(\CCO)SS/C(CCO)=C(\C)N(C=O)Cc1cnc(C)nc1N)N(C=O)Cc1cnc(C)nc1N,-31.6%,
CC(=O)Nc1ccc(S(=O)(=O)Nc2cc(C)on2)cc1,,inactive
Cc1cc(C)c(NC(=O)CN(CC(=O)O)CC(=O)O)c(C)c1Br,-26.2%,
C[C@@H]1O[C@@H]1P(=O)(O)O,1.53% [at 27.1 µM],
CC(C)CN(C[C@@H](O)[C@H](Cc1ccccc1)NC(=O)O[C@H]1CO[C@H]2OCC[C@H]21)S(=O)(=O)c1ccc(N)cc1,,inactive
CN(C)C(=O)Oc1ccc[n+](C)c1,,inactive
CCn1ccc(NS(=O)(=O)c2ccc(N)cc2)nc1=O,,inactive
CCn1cc(C(=O)O)c(=O)c2cc(F)c(N3CCNC(C)C3)c(F)c21 (stereo not drawn),,inactive
O=C(CO)[C@@H](O)[C@H](O)[C@@H](O)CO,-14.3%,
O=C(C1CCCCC1)N1CC(=O)N2CCCc3ccccc3C2C1 (stereo not drawn),0.685%,
Oc1cccc(O)c1,,inactive
NC[C@H]1O[C@H](O[C@H]2[C@H](O[C@@H]3O[C@H](CO)[C@@H](O)[C@H]3O)C(O)[C@H](N)C[C@@H]2N)[C@H](N)[C@@H](O)[C@@H]1O (stereo partly drawn),-2.22% [at 11.3 µM],
CCCC(=O)OCOC(=O)C1=C(C)NC(C)=C(C(=O)OC)C1c1cccc(Cl)c1Cl (stereo not drawn),,inactive
NC(N)=NS(=O)(=O)c1ccc(N)cc1,,inactive
CCOC(=O)[C@H](CCc1ccccc1)N[C@@H](C)C(=O)N1CCC[C@H]1C(=O)O,-3.71% and -6.05%,
CCCCN(CCCC)CCCOC(=O)c1ccc(N)cc1,-17.6%,
Cc1ccc(C(=O)c2ccc(CC(=O)O)n2C)cc1,,inactive

Compound,"activity change, negative = inhibition",Potency
O=C(O)CCCCCCCC(=O)O,,inactive
COc1ccc(C(=O)NCc2ccc(OCCN(C)C)cc2)cc1OC,-12.5%,
O=C(c1ccccc1)C(O)c1ccccc1 (stereo not drawn),,inactive
CCN(CC)CCNC(=O)c1cc(S(C)(=O)=O)ccc1OC,,inactive
CC(CCc1ccc(O)cc1)NCCc1ccc(O)c(O)c1 (stereo not drawn),-37.3%,
CN(C)CCN(Cc1ccsc1)c1ccccn1,-8.15%,
CCn1cc(C(=O)O)c(=O)c2cnc(N3CCNCC3)nc21,0.978%,
O=C(O)CCCC[C@@H]1SC[C@@H]2NC(=O)N[C@@H]21,,inactive
NC(=O)NC(=O)Cc1ccccc1,,inactive
CN/C(=C\[N+](=O)[O-])NCCSCc1csc(CN(C)C)n1,,inactive
CCN1CCCC1CNC(=O)c1cc(S(=O)(=O)CC)c(N)cc1OC (stereo not drawn),4.53% and -0.585%,
CCc1oc2ccccc2c1C(=O)c1cc(I)c(O)c(I)c1,-21.9%,
CCCC(=O)O[C@]1(C(=O)CO)CC[C@H]2[C@@H]3CCC4=CC(=O)CC[C@]4(C)[C@H]3[C@@H](O)C[C@@]21C,-10%,
CO/N=C(\C(=O)N[C@@H]1C(=O)N2C(C(=O)O)=C(C[N+]3(C)CCCC3)CS[C@H]12)c1csc(N)n1,-9.52%,
CCCOC(=O)c1ccccc1,,inactive
CCOC(=O)c1ccc(O)cc1,,inactive
CC1COc2c(N3CCN(C)CC3)c(F)cc3c(=O)c(C(=O)O)cn1c23 (stereo not drawn),-0.258%,
CNC[C@H](O)[C@@H](O)[C@H](O)[C@H](O)CO,-19.7%,
CCN(Cc1ccncc1)C(=O)C(CO)c1ccccc1 (stereo not drawn),,inactive
